Compound activity deposited in PubChem BioAssay by several laboratories.
p97 ATPase inh: blocks human p97 ATPase activity; P55072; recombinant p97 ATPase, Kinase-Glo ATP luminescence, 3 h; inhibition, % at 8 µM; 0.42% of 220,000 active; in the data active means inhibition above about 15%;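 further: 0% = DMSO vehicle and 100% = wells lacking enzyme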
HDAC3 inhib: blocks human histone deacetylase 3 | O15379 | recombinant HDAC3, fluorogenic peptide/trypsin coupled, fluorescence | inhibition, % at 8.3 µM | 0.15% of 320,000 active | AID 2718; in the data active means inhibition above about 26%, passing the limit was not always enough
G6PDH counter: L. mesenteroides G6PDH inhibition counter-screen; Purified L. mesenteroides G6PDH, diaphorase/resazurin coupled fluorescence, 45 min; inhibition, % at 5 µM; 0.12% of 200,000 active; in the data active means inhibition above about 50%
UBC9 SUMO inh: inhibitors of human SUMOylation (UBC9); P63279; HTRF SUMOylation assay, SAE1/SAE2 + UBC9, in vitro; inhibition, % at 35 µM; 0.36% of 290,000 active; AID 2006; in the data active means inhibition above about 50%, passing the limit was not always enough
Target sequence (P63279 whole entry, looked up): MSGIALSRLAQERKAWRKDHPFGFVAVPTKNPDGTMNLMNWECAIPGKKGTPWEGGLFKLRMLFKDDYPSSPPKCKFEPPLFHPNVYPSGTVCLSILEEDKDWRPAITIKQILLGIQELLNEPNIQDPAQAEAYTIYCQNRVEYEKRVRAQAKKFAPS
PHOSPHO1 block: PHOSPHO1 (human) inhibition; Q8TCT1; recombinant PHOSPHO1, absorbance phosphatase assay; inhibition, % at 13.3 µM; 1.1% of 290,000 active; AID 1565; in the data active means inhibition above about 60%
Target sequence (Q8TCT1 whole entry, looked up): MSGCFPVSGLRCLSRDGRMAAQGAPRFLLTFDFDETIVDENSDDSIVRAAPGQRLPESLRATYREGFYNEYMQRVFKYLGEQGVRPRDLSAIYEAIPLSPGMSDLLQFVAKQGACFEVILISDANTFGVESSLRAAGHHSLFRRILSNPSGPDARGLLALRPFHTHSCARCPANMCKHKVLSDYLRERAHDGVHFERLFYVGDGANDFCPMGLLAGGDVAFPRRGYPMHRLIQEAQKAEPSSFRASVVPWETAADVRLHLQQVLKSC
PfM18AAP inh-1: blocks P. falciparum M18 aspartyl aminopeptidase; recombinant PfM18AAP, H-Glu-NHMec fluorogenic cleavage; inhibition, % at 7.35 µM; 1.2% of 290,000 active; AID 1822;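 active means inhibition above the campaign mean inhibition over all tested compounds plus 3 SD, cut at about 28% in these data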;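 further: 0% = plate median of test compound wells and 100% = 2 mM ZnCl2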
PfM18AAP inh-2: PfM18AAP inhibition, confirmation | shares compounds with PfM18AAP inh-1 | recombinant PfM18AAP, H-Glu-NHMec fluorogenic cleavage | inhibition, % at 7.35 µM | 28% of 2,400 active | AID 2170;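 active means mean inhibition over replicate wells above the hit cutoff set for the earlier primary screen, cut at about 29% in these data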;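 further: 0% = median of test compound wells and 100% = 2 mM ZnCl2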
CTSL1 confirm: counter-screen for PFM18AAP inhibitors: confirmation of human cathepsin L inhibitors; shares compounds with PfM18AAP inh-1; purified cathepsin L1, Z-Leu-Arg-MCA fluorescence; inhibition, % at 5.96 µM; 2,400 tested, under 10 active; AID 2178;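 active means average inhibition across replicates above the hit cutoff set in the earlier primary screen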;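 further: 0% = median of test compound wells and 100% = Z-Phe-Ala-diazomethylketone 1 µM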
* = called active by the depositor; x = no result given. An excerpt weighted towards active compounds, which were near 2.5% of everything screened.

SMILES	p97 ATPase inh	HDAC3 inhib	G6PDH counter	UBC9 SUMO inh	PHOSPHO1 block	PfM18AAP inh-1	PfM18AAP inh-2	CTSL1 confirm
O=C(Nn1cnnc1)c1ccc(Cl)c([N+](=O)[O-])c1	4.0	-13.6	x	12.9	18.9	44.3*	43.8*	-4.0
CCOC(=O)c1sc(N/N=C/c2cc(Br)c(O)c(OC)c2)nc1C	x	0.5	x	10.0	4.6	36.8*	11.1	-2.5
COc1ccc(OC)c(CNC(=O)c2nn(C)c3c2CS(=O)(=O)c2ccccc2-3)c1	x	0.6	x	3.1	22.4	1.3	x	x
Cc1ccccc1-n1c(=O)c2ccccc2n2c(=O)[nH]nc12	1.0	-0.8	10.5	5.5	9.8	4.2	x	x
CCCC(=O)n1nc(-c2ccc(OC)cc2)nc1N	-0.9	7.8	3.2	-3.1	42.4	0.2	x	x
COc1ccc(OC)c(C2NC(=S)NC3=C2N2CCC3CC2)c1 (centres undefined)	-0.2	-1.3	-1.1	12.7	-15.9	44.0*	-49.0	1.5
CCCCNC(=O)NC1(C(F)(F)F)Oc2ccccc2O1	1.6	-6.4	-5.0	1.2	13.1	81.0*	-26.1	-6.7
COC(=O)COc1c(Cl)cc(C(c2c(C)[nH][nH]c2=O)c2c(C)[nH][nH]c2=O)cc1OC	x	0.9	x	2.8	38.1	33.5*	13.1	-0.2
CSc1nc2nc3c(cn2n1)C(=O)CC(c1ccccc1)C3 (centres undefined)	-1.9	-1.6	-3.4	34.5	18.0	34.2*	-53.0	-2.5
CCOC(=O)CSc1nc2ccc(N3CCOCC3)cc2c(=O)n1Cc1ccc2c(c1)OCO2	7.1	10.1	-22.9	21.0	31.1	37.1*	-16.9	-1.9
COc1ccc(C2=NN(C(=O)c3ccco3)C(c3ccco3)C2)cc1OC (centres undefined)	x	4.7	x	6.3	35.0	-0.4	x	x
O=S(=O)(O)c1cc(O)c2c(O)c(N=Nc3cc(Cl)ccc3O)c(S(=O)(=O)O)cc2c1	x	6.2	x	-30.1	37.3	44.7*	28.6*	1.1
CSc1sc(-c2ccnc(SCC(=O)C(C)(C)C)n2)c2c1C(=O)CC(C)(C)C2	0.1	-3.1	x	14.8	17.7	34.9*	-25.8	2.7
COC(=O)c1ccc(CN(c2ccc(C(=O)O)c(O)c2)S(=O)(=O)c2ccc(Cl)c([N+](=O)[O-])c2)cc1	x	6.7	x	4.2	19.9	-7.6	x	x
CC(/C=N/n1c(-c2ccc(C)cc2)n[nH]c1=S)=C\c1ccco1	3.4	2.4	-5.8	18.7	3.4	13.7	x	x
Cc1nc(N)sc1C(=O)Nc1ccccc1	-3.7	9.5	3.1	-3.9	12.4	1.4	x	x
O=C(Nn1cnnc1)c1cc(Cl)cc(Cl)c1	x	1.4	x	-6.8	24.1	47.0*	32.3*	-6.9
CCOC1=NS(=O)(=O)c2ccccc21	8.1	-0.8	-2.4	-3.1	-3.5	1.2	x	x
Cc1cccc(NC(=O)CSc2nc3[nH]ncc3c(=O)[nH]2)c1C	1.3	-2.5	7.9	-1.9	-4.0	41.8*	27.7	-4.3
NS(=O)(=O)c1ccc(NC(=S)NNC(=O)c2ccc(Br)o2)cc1	x	-10.3	x	-6.4	-126.8	33.0*	-2.4	-1.2
O=Cc1cccc(Oc2ncccn2)c1	-1.1	-3.7	3.9	-6.8	-7.9	2.0	x	x
Cc1cc(O)cc(O)c1-c1onc(C(F)(F)F)c1-c1cscn1	4.0	-1.4	7.3	-11.9	16.0	1.6	x	x
O=C(NNc1nc2ccccc2s1)c1ccccc1F	4.8	-0.4	11.0	-3.1	56.4	47.1*	-5.4	6.0
NC(=O)c1c(NC(=O)c2ccc(S(=O)(=O)N3CCOCC3)cc2)sc2c1CCCCC2	2.7	-3.2	-7.2	32.5	-21.6	18.2	x	x
Cc1cc(C)c(-n2c(SCCS(=O)(=O)c3ccc(F)cc3)n[nH]c2=O)c(C)c1	3.3	-2.3	x	-6.4	20.3	40.8*	-40.2	1.3
SMILES	p97 ATPase inh	HDAC3 inhib	G6PDH counter	UBC9 SUMO inh	PHOSPHO1 block	PfM18AAP inh-1	PfM18AAP inh-2	CTSL1 confirm
Cc1ccc(C(=O)Nn2cnnc2)cc1Cl	x	3.0	x	7.9	34.3	47.1*	33.1*	1.0
CCCCCCOc1ccc(C(=O)n2cnc(N)n2)cc1	-3.0	-0.5	3.3	19.8	-32.1	44.0*	40.8*	-1.3
FC(F)(F)c1cc(-c2ccccc2)nc(N2CCCCC2)n1	4.0	1.6	4.1	5.2	11.4	0.0	x	x
O=C(c1ccco1)N1CCN(Cc2cc(=O)c(OCc3ccccc3F)co2)CC1	x	-0.3	x	x	x	x	x	x
O=C(CN1CC(=O)Oc2ccccc21)NCc1ccco1	4.5	4.8	28.9	0.2	11.4	33.3*	-15.9	-0.3
Cc1cc(C)c2nc(NCCCNC(=S)NCCCN(C)C)c(C#N)cc2c1	-0.6	x	2.6	15.2	-21.9	-0.9	x	x
COC(=O)/C=c1\sc2ncnn2c1=O	2.0	7.9	-14.4	-12.8	10.4	38.4*	-30.5	-2.1
Cc1cc(C)n2c(=S)[nH]nc2n1	5.0	11.4	1.7	19.1	96.1*	81.3*	71.8*	2.2
O=[N+]([O-])c1ccccc1S(=O)(=O)N1CCN(c2ccccc2)CC1	x	-3.4	x	4.2	18.9	-13.2	x	x
Cc1cccc(Cc2nnc(CCC(=O)N(C)Cc3ccncc3C)o2)c1	7.0	-3.1	4.6	-10.0	51.8	-0.3	x	x
Cc1ccc(-n2c(-c3ccco3)n[nH]c2=S)cc1	6.0	2.3	6.5	15.3	-107.3	32.4*	-5.0	-5.2
CCOC(=O)c1ccc(NS(=O)(=O)c2ccc3c(c2)NC(=O)CCS3)cc1	x	2.3	x	15.2	43.7	4.3	x	x
Cc1cc(-c2ccc(/C=N/n3cnnc3)o2)c(C)c([N+](=O)[O-])c1	x	-3.5	x	7.3	9.4	43.3*	-12.1	2.7
C#CCOCCOCCOCCNc1nc(N2CCN(C(=O)[C@H](Cc3cc4ccccc4[nH]3)n3cc([C@@H](N)Cc4ccc(O)cc4)nn3)CC2)nc(N2CCN(C(=O)[C@H](Cc3cc4ccccc4[nH]3)n3cc([C@@H](N)CC(C)C)nn3)CC2)n1	x	x	x	-44.3	30.9	x	x	x
Cc1cccc(N=C(NO)c2nonc2N)c1	6.7	-0.8	1.8	9.1	-1.0	33.4*	12.5	-1.7
NC(=S)Nc1cccc2cnccc12	-2.8	6.6	-12.8	9.7	3.5	2.0	x	x
COc1ccccc1/C=N/Nc1cc(N(C)C)nc(N(C)C)n1	-4.2	-5.5	37.1	x	-25.8	19.4	x	x
COc1ccc(-n2c(COc3ccccc3)n[nH]c2=S)cc1	x	10.0	x	-23.1	-51.1	17.1	x	x
COc1ccc(NC(=O)Cn2ncn3nc(-c4ccc(OC)cc4)cc3c2=O)cc1	x	-2.1	x	31.4	22.3	-1.1	x	x
Cc1nnc(N/N=C/c2ccc(Br)cc2)n1N	x	6.1	x	4.2	-2.4	48.0*	-36.8	-5.5
COc1cc(C2Nc3cccc4cccc(c34)N2)cc(OC)c1OC(C)=O	10.1	-3.7	-20.8	23.6	45.7	5.3	x	x
